In PubChem BioAssay AID1794845 (National Center for Advancing Translational Sciences (NCATS), 2023):
Among all 6,900 compounds or so, fewer than 10 were called active. The call rests on the fitted dose curve; in most records, active means well fitted curve in the direction sought with a large enough effect; inconclusive means small, poorly fitted or top-dose-only effect, or another doubt; inactive means no such curve, though single readings can be large or run the other way. These entries were drawn from the full list.

Target: Metallo-beta-lactamase type 2 (Klebsiella pneumoniae) (UniProt C7C422)
Sequence (C7C422 whole entry, looked up): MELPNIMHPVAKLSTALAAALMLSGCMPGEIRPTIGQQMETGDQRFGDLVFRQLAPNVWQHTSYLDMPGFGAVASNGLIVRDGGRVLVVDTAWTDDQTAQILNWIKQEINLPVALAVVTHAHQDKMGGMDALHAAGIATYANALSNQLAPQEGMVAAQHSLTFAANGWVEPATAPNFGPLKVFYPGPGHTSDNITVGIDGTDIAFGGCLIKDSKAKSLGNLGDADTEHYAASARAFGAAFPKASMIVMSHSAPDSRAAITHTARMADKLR
Test: qHTS to identify inhibitors of the New Delhi Metallo-beta-lactamase (NDM): primary screen against the NCATS Gemini Collection; further: % of control where 0% means no effect
Settings: NDM-1 enzyme, meropenem hydrolysis, absorbance 300 nm; series mostly up to 38.4 µM; activity % (negative = inhibition): at the top concentration
Excerpt: Assay Submitter (PI): James Inglese Ph.D., Patricia Dranchak Ph.D., Mahesh Aitha Ph.D. Assay Development and Screening Technology Laboratory (ADST) National Center for Advancing Translational Sciences (NCATS), Rockville, MD National Institute of Health (NIH), Bethesda, Maryland The metallo-beta-lactamases (MBL) are a main antibiotic resistance mechanism evolved by bacteria. There is an urgent clinical need for MBL inhibitors to mitigate this growing threat. To support a machine-based learning study, qHTS has been used to experimentally test inhibitors identified by prediction tools.
PROTOCOL TABLE (as described by Inglese et al., 2007) SEQUENCE No. (e.g., 1, 2, 3, etc.); […] (e.g., enzyme, Incubation, Reagent, etc.); VALUE; DESCRIPTION 1; NDM-1; 4 uL of 3 nM enzyme [2 nM final] in 50 mM HEPES (pH 7.0), 1 uM […], 0.01% Tween20; Use BioRaptr to dispense into Aurora black, clear bottom low base 1536-well plates 2; Compounds; 23 nL; Use Pin Tool (Wako) to transfer DMSO control and library compounds in DMSO 3; Incubate; >30 min 4; Reagent; 2 uL of 150 uM meropenem [50 uM final] 5; Incubate; 30 min. 6; Detector; Absorbance at 300 nm (bandwidth = 5 nm, 25 flashes/well) on Tecan Infinity NOTES (numbers refer to sequence above) 1; Column 1 of each plate received assay buffer without enzyme and columns 2-48 received enzyme for a final assay concentration of 2 nM. 2; Control plate contained DMSO in columns 1, 2, 3, and 4. 3; Compound interaction with enzyme. 4; Meropenem substrate was prepared in the same assay buffer as step 1 for a final assay concentration of 50 uM and added to all wells across the assay plates. 5; Substrate interaction with enzyme, plateau phase of kinetics. 6; Default reader settings were applied for absorbance read at 300 nm, bandwidth = 5 nm, 25 flashes/well. References: Inglese J, Shamu CE, Guy RK. 2007. Reporting data from high-throughput screening of small-molecule libraries. Nat Chem Biol. doi:10.1038/nchembio0807-438 Yasgar A, Shinn P, Jadhav A, Auld D, Michael S, Zheng W, Austin CP, Inglese J, Simeonov A. 2008. Compound Management for Quantitative High-Throughput Screening. J Lab Autom 13:79 - 89. doi:10.1016/j.jala.2007.12.004

Activity % (negative = inhibition), inactive:
Cc1cn2nc(C(=O)N3CCC(C(=O)NCc4ccccn4)CC3)cc2c(=O)[nH]1 18.9%, Cn1cc(CN2C[C@H](C(=O)Nc3nccs3)C[C@@H]2c2cccc(C(F)(F)F)c2)cn1 4.37% [at 57.5 µM], COc1ccc(C(=O)N2CCC[C@H]2c2nc(-c3ccccc3)no2)cc1 5.95%, COc1ccc(NC(=O)c2nc3sccn3c2-c2cccc(OC)c2)cc1 27.7%, C[C@@H]1CN(C(=O)CN2CCN(c3ncccn3)CC2)C[C@@]1(O)C1CCC1 14.1%, Cc1nc(C)c(C(=O)N2CCC(Cc3nc(C4CC4)n[nH]3)CC2)s1 18.2%, Cn1cc(CN2CCN(c3ccc(C#N)cn3)CC2)c(-c2ccccc2)n1 12.2%, CCc1cc(=O)n(CC(=O)N2CCN(c3ccccc3OC)CC2)c(-c2ccccc2)n1 -0.786%, COCCN1C[C@@H]2[C@H](c3ccccc31)[C@@H](CO)[C@@H](c1ccccc1)N2C(=O)COC(C)=O 4.01%, Cc1ccc(CNC(=O)N(C)CC2CCOCC2)cc1 -0.782%, COCC(=O)N1CCC(C2CCN(C(=O)c3ccncc3)CC2)C1 (stereo not given) -0.46%, COc1cccc(CCC(=O)N2CCC3(CC2)N=C(c2ccccc2)NO3)c1 16.3%, CCN1c2cc(C(=O)NCc3cccc(OC)c3)ccc2C(=O)N2CCCCCC21 (stereo not given) -1.41%, c1coc(-c2nnc([C@H]3CCN(Cc4c[nH]c5ccccc45)C3)o2)c1 37.1% [at 57.5 µM], C[C@@H]1CN(C2(C(=O)NCc3n[nH]c4c3CCC4)Cc3ccccc3C2)C[C@H](C)O1 0.0426%, CCOC(=O)C1c2c(OC)ccc3c2C(=CC(C)(C)CO3)CN1C(=O)C1CC1 (stereo not given) 2.76%, Cc1cccc(-c2nc3ccc(C(=O)NC4CCCCCC4)cc3o2)n1 29% [at 57.5 µM], O=C1CCN(C(=O)[C@@H]2CCCN2C(=O)Nc2ccccc2)CCCCCCN1 -1.52%, CCc1ccc(NC(=O)Cn2nc3n(c2=O)CCCC3)cc1 -0.266%, COCC1CN(C)CC12CCN(Cc1sccc1C)CC2 (stereo not given) -2.49%, Fc1ccccc1-c1noc(NCCc2ccc(Cl)cc2)n1 14.8%, Nc1nc(CCC(=O)N[C@@H]2[C@@H](Cc3ccccc3)[C@H]3OCC[C@@H]23)cs1 -5.81%, O=C([C@H]1C[C@H](Oc2cccnc2)CN1C(=O)c1ccc2ccccc2n1)N1CCOCC1 27%, O=S(=O)(c1cnc[nH]1)N1CCC(c2nc(CCOCC3CC3)no2)C1 (stereo not given) -2.63%, CCc1ccc(CN2CCN(c3ccc(C(N)=O)cn3)CC2)nc1 17.8%, COCC(=O)N(C1CCOCC1)C1CCN(C(=O)c2cccnc2C)CC1 10.8%, CC(C)CCN1CCC(N2CCN(C(=O)c3ccc(Br)o3)CC2)C1=O (stereo not given) 57%, Cc1cc(C(=O)NC2CCCC2)c2c(C3CCNC3)noc2n1 (stereo not given) 1.69%, CCS(=O)(=O)N1CCC2(CCC2OC)CC1 (stereo not given) 27.6%, Cc1cnc(CC2CCN(S(=O)(=O)c3ccc4c(c3)CCC4)CC2)n1CC1CC1 12.7%, CC1CCCCN1Cc1nnc2cc(-c3nc(-c4ccccc4)no3)ccn12 (stereo not given) 11.3%, COc1ccc(CN2CCc3nc(N4CCN(C)CC4)[nH]c(=O)c3CC2)c(OC)c1OC 2.04%, Cn1nc2n(c1=O)CCN(C1CCSCC1)CC2 2.04%, COc1ccccc1CC(=O)Nc1cccn2nc(C(C)C)nc12 4.57%, O=C(C1CCCN([S+](=O)([O-])c2cccc(C(F)(F)F)c2)C1)N1CCC(c2nc3ncccc3[nH]2)C1 (stereo not given) 3.41%, O=C(COc1cccc(-c2nnc3n2CCCC3)c1)NCc1ccccc1 -4.92%, CCNC(=O)c1c(C)oc2c1CN(Cc1ccc(Br)o1)CC2 6.18%, COc1ccc2c(c1)c(CN1C[C@@H](CO)[C@H](c3nc(C)no3)C1)cn2C 23.1%, Nc1nc(CCC(=O)N[C@@H]2COCC[C@H]2Oc2ccc(CO)cc2)cs1 -3.81%, Cc1cccc2c1O[C@H]1[C@H](CO)CN([S+](=O)([O-])c3cccs3)[C@@H]21 4.48%, Cc1cccc(C(=O)N2CC[C@H]3C(=O)NCCCCCCN(Cc4ccncc4)[C@@H]3C2)c1 1.14%, Fc1ccc2nc(CO[C@H]3CN(C4CCOCC4)C[C@H]3F)[nH]c2c1 3.56% [at 57.5 µM], O=C(c1ccccc1)N1CCC2(CC(Cc3ccccc3)=NO2)C1 (stereo not given) 9.1% [at 57.5 µM], CCc1nc2c(c(-c3ccc(O)cc3)n1)CN(Cc1ccc(NC(C)=O)cc1)CC2 13.5%, Cc1ncnc(N2CCN(C(=O)C3CCN(C(=O)C4CC4)CC3)CC2)c1C 7.66%, O=C(CC1CCOCC1)Nc1ccc(N2CCOCC2)cc1 -5.65%, CCNc1ncc(C(=O)N[C@H](C2CCNCC2)C2CC(O)C2)cn1 (stereo not given in full) 21.5%, CCOC(=O)C1(Cc2ccccc2F)CCCN(C(=O)c2ccc3c(c2)OCCO3)C1 (stereo not given) -0.209%, O=C(NC1CC(c2nnc(CO)n2C2CC2)C1)c1ccc2c(c1)CCO2 (stereo not given) -1.33%, Nc1nc(CCCNC(=O)C2CC(=O)N(Cc3ccccn3)C2)cs1 (stereo not given) 5.55%, Fc1ccc(-c2cccc(CN3CC4CCC(C3)N4c3ccc(C(F)(F)F)cc3)c2)c(F)c1 5.91%, CC(=O)Nc1cccc(-c2ncc3c(n2)OCCN(CC2CC2)C3=O)c1 23.9% [at 57.5 µM], CN(C)CC1(O)CCN(C(=O)Cn2cc(C(=O)C3CC3)c3ccccc32)C1 (stereo not given) 69.4%, Nc1ncccc1CNC(=O)[C@H]1CCC[C@H](O)C1 16.9%, COc1ccc(-c2cc(-c3ccncc3)cn3cncc23)cc1 2.77% [at 57.5 µM], O=C1NCCOCCCN(S(=O)(=O)c2ccccc2)[C@H]2CCCC[C@@H]12 77.7%, Cc1cc(C(=O)N2CC(N(C(=O)NC(C)C)C3CCOCC3)C2)nn1C -2.63%, Cc1[nH]c2ccccc2c1CC(=O)NCc1ccccc1-n1cncn1 7.08%, COC(=O)N1CCN(Cc2cc(=O)c3cc(F)ccc3[nH]2)CC1 14%, CCCN(C)C(=O)c1c(-c2ccc(F)cc2)noc1[C@H](C)O -10.9% [at 57.5 µM], O=C(NCc1nc(-c2ncccn2)no1)C1CC2(CCNCC2)CN1 (stereo not given) -0.57%, CC(C)N1CC[C@@H]2[C@H]1C(=O)NC[C@H](CCC(=O)NCc1ccc(F)cc1)N2C 28% [at 57.5 µM], Cc1cccc(O[C@H]2COCCN(c3nc4ccccc4o3)C2)n1 14.5% [at 57.5 µM], COc1ccc(NC(=O)C2CCN(C(=O)c3ncn4c3COC(c3ccccc3)C4)CC2)cc1Cl (stereo not given) 24.2%, CC1(NC(=O)C2CC2)CN(Cc2nc(-c3ccccc3OCc3ccccc3)cs2)C1 3.21% [at 57.5 µM]
